The values below come from PubChem BioAssay.

In general, inhibition refers to the drop in the measured response relative to a control, in per cent.

Values without a mark were called inactive. For some of these results: Entries with a potency or affinity are not part of this list. Activity calls are given as the source filed them. Unless noted, no rule for the calls is given here.

A short description of test [1]: antimalarial activity against Dd2 strain (AID 2302;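 active = growth inhibition above 50% at the single 2 µM test dose, taken to imply half-maximal potency below 2 µM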;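 also: 0% = DMSO untreated growth and 100% = chloroquine plus artemisinin killed control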). Particulars: P. falciparum Dd2 in RBCs, LDH growth readout, 72 h; at 2 µM; active compounds read high.
Test [2] is described as follows: HepG2 cytotoxicity, primary screen, cytotoxicity control for P. falciparum antimalarial project, cell-based, ATP luminescence (AID 2303;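 active = inhibition above 50%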;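 also: 0% = DMSO wells and 100% = digitonin-killed cells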). Particulars: HepG2 viability, 24-48 h, at 10 µM, active compounds read high.
The target in test [3] is L-lactate dehydrogenase (Plasmodium falciparum (isolate CDC / Honduras)) (UniProt Q27743). In words: PfLDH activity inhibition – cell lysate, 3D7 strain, counter-screen for P. falciparum growth inhibition project (AID 2304).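 Also: 0% = vehicle and 100% = reference inhibitor.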 The following applies: P. falciparum 3D7 crude extract, LDH APAD/NBT absorbance; at 2 µM; active compounds read high.
Test [4] is described as follows: inhibition of 3D7 malaria parasite growth – strain 3D7 (AID 2306).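 Also: 0% = DMSO wells and 100% = chloroquine plus artemisinin control wells.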 Particulars: P. falciparum 3D7 erythrocytic growth, LDH absorbance, 72 h; at 2 µM; active compounds read high.
Test [5] deals with Calcium-dependent protein kinase 1 (Plasmodium falciparum (isolate 3D7)) (UniProt P62344). In words: PfCDPK1 kinase inhibitors, biochemical, TCAMS library (AID 1159585; cut-off not given, nearly all actives have IC50 up to about 0.98 µM;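 also: inhibitors leave more ATP so luminescence rises with inhibition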). Particulars: recombinant PfCDPK1, Kinase-Glo ATP depletion luminescence.
Test [6] concerns the target Plasmodium falciparum protein kinase 6 (PK6, PF3D7_1337100) (UniProt Q8IDW1). In words: PfPK6 kinase inhibitors, biochemical, TCAMS library (AID 1159586). Particulars: recombinant PfPK6, Kinase-Glo ATP depletion luminescence. Background: Kinase-Glo measures the ATP left after a reaction by luminescence.
The target in test [7] is Protein kinase 7 (PK7), Plasmodium falciparum 3D7 (PF3D7_0213400) (UniProt Q7YTF7). The test is described as follows: inhibition of Plasmodium PK7 catalytic activity – biochemical, TCAMS antimalarial set, Kinase-Glo luminescence (AID 1159587). Particulars: recombinant PfPK7, Kinase-Glo ATP depletion luminescence.
Test [8] addresses Calcium-dependent protein kinase 4 (Plasmodium falciparum (isolate 3D7)) (UniProt Q8IBS5). In words: PfCDPK4 kinase inhibitors, biochemical, TCAMS library (AID 1159588; cut-off not given, nearly all actives have IC50 up to about 0.91 µM). Particulars: recombinant PfCDPK4, Kinase-Glo ATP depletion luminescence.

Sequence of L-lactate dehydrogenase (Plasmodium falciparum (isolate CDC / Honduras)) (Q27743 whole entry, looked up): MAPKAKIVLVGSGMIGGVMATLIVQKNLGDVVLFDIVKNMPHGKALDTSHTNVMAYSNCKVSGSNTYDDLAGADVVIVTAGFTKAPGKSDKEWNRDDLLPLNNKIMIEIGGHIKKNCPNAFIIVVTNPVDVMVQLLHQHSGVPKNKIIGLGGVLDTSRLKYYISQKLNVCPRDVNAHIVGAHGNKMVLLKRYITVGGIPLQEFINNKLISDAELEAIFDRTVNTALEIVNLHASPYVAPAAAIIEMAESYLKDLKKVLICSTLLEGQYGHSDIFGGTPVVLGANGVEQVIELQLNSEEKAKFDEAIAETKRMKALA
Sequence of Calcium-dependent protein kinase 4 (Plasmodium falciparum (isolate 3D7)) (Q8IBS5 whole entry, looked up): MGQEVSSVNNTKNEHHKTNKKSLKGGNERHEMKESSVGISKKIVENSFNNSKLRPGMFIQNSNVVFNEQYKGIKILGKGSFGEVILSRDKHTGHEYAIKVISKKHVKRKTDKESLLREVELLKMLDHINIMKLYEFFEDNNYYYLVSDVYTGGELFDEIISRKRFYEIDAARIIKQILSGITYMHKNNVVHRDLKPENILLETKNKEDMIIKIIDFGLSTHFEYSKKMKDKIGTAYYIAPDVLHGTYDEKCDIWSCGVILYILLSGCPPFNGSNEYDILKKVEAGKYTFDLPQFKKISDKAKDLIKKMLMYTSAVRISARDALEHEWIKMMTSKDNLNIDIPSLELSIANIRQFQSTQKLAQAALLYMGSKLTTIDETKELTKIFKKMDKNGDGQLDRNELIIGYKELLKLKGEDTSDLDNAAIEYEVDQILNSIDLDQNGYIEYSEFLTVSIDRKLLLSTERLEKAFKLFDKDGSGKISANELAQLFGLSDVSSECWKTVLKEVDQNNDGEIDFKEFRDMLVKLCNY
Sequence of Plasmodium falciparum protein kinase 6 (PK6, PF3D7_1337100) (Q8IDW1 1-305): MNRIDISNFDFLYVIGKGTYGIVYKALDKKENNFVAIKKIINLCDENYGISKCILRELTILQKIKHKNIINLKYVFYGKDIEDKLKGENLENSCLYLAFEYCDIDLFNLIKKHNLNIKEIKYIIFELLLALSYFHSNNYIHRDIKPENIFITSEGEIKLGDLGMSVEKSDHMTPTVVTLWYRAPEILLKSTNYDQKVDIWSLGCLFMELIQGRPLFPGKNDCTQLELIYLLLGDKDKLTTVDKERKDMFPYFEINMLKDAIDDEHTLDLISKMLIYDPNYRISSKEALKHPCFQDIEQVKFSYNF
Sequence of Protein kinase 7 (PK7), Plasmodium falciparum 3D7 (PF3D7_0213400) (Q7YTF7 1-343): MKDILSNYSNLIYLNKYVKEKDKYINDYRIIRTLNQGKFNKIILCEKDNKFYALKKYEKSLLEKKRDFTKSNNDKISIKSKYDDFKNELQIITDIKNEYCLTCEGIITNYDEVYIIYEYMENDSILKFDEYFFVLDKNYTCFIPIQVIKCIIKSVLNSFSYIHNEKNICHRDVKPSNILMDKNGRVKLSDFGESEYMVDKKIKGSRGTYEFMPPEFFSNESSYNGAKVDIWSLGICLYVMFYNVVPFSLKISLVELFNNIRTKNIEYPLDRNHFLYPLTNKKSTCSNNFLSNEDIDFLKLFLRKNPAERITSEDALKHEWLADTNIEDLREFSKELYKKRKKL
Sequence of Calcium-dependent protein kinase 1 (Plasmodium falciparum (isolate 3D7)) (P62344 whole entry, looked up): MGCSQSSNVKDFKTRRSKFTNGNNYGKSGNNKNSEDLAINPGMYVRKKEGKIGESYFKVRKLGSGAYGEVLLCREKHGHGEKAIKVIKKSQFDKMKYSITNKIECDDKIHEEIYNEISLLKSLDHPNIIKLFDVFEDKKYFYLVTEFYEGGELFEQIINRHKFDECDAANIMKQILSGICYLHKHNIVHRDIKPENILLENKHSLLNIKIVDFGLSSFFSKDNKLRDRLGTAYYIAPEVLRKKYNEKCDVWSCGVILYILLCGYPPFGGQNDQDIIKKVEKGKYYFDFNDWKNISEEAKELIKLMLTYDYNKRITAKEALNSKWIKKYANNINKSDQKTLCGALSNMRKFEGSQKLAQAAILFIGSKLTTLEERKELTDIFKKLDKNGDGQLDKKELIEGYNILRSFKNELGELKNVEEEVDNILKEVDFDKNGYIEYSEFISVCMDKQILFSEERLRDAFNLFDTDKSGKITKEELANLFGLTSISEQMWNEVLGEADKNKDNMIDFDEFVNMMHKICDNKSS

In the case of `CC(CCON1C(N)=NC(N)=NC1(C)C)c1ccc(Cl)c(Cl)c1` (stereo not given), the growth inhibition is 97% (active) in test [1] and 98% (active) in test [4]. In addition, the inhibition in test [2] is 60% (active); in test [3], -3%. The outcome in test [5], in test [6], in test [7] and in test [8] was inactive.
Consider `Cc1cc(C)n(-c2nc(Nc3cccc(C(F)(F)F)c3)nc(-n3nc(C)cc3C)n2)n1`, for which the growth inhibition was 88% (active) in test [1] and 99% (active) in test [4]. The inhibition in test [2] was -8%; in test [3], -6%. The result in test [5], in test [6], in test [7] and in test [8] was inactive.
As for `Cc1ccc(C2=NNC3(S2)C(=O)Nc2ccc(C)cc23)cc1` (stereo not given), the growth inhibition is 89% (active) in test [1] and 95% (active) in test [4]. Besides, the inhibition was 35% in test [2] and 6% in test [3]. Further, the result in test [5], in test [6], in test [7] and in test [8] was inactive.
`Cc1noc(C)c1-c1ccc(C(=C2CCCCCC2)c2ccc(O)cc2)cc1`: the growth inhibition in test [1] was 96% (active); in test [4], 100% (active). The inhibition was -7% in test [2] and 7% in test [3]. Besides, the outcome in test [5], in test [6], in test [7] and in test [8] was inactive.
Consider `CCN(CC)CCN(Cc1ccc(-c2ccc(C(F)(F)F)cc2)cc1)C(=O)Cn1c(SCc2ccc(F)cc2)nc(=O)c2sccc21`, for which the growth inhibition in test [1] was 65% (active); in test [4], 101% (active). The inhibition was 51% (active) in test [2] and -1% in test [3]. Also, the result in test [5], in test [6], in test [7] and in test [8] was inactive.
For `Cn1cc(CCNc2ccnc(NCCc3coc4ccccc34)n2)c2ccccc21`, the growth inhibition is 28% in test [1] and 87% (active) in test [4]. For the same compound, the inhibition in test [2] is 26%; in test [3], 6%. Further, the outcome in test [5], in test [6], in test [7] and in test [8] was inactive.
On to `Cc1nnc(Sc2ncnc3scc(-c4ccc(F)cc4)c23)s1`, for which the figures for the growth inhibition in test [1] and in test [4] were 50% (active) and 99% (active), respectively. Further, the inhibition in test [2] was 13%; in test [3] it was 4%. Moreover, the outcome in test [5], in test [6], in test [7] and in test [8] was inactive.
Turning to `CNCc1cccc2[nH]c(-c3ccc(Cc4cc(Cl)ccc4OCC(C)C)o3)nc12`, the growth inhibition in test [1] is 23%; in test [4] it was 97% (active). The inhibition in test [2] is 20%; in test [3] it was 0%. The result in test [5], in test [6], in test [7] and in test [8] was inactive.
Turning to `Cc1ccc(C2(CN3CCC(NC(=O)c4ccn[nH]4)CC3)CCCCC2)cc1`, the growth inhibition in test [1] was 96% (active); in test [4], 97% (active). The inhibition is -6% in test [2] and -3% in test [3]. The outcome in test [5], in test [6], in test [7] and in test [8] was inactive.
For the compound `N#Cc1ccc(-c2ccc(C(=O)NCCCCN3CCC(n4cnc5ccccc54)CC3)cc2)cc1`, the values for the growth inhibition in test [1] and in test [4] were 2% and 94% (active), respectively. Further, the inhibition is 15% in test [2] and -3% in test [3]. Further, the result in test [5], in test [6], in test [7] and in test [8] was inactive.
Consider `Oc1ccc(CN2CCC(NCc3cccc4ccccc34)CC2)cc1`, for which the growth inhibition is 8% in test [1] and 97% (active) in test [4]. For the same compound, the inhibition in test [2] was 8%; in test [3], -3%. Also, the result in test [5], in test [6], in test [7] and in test [8] was inactive.
With `CCN(CC)CCCC(C)Nc1c2cc(OC)ccc2nc2cc(Cl)c([N+](=O)[O-])cc12` (stereo not given), the growth inhibition was 89% (active) in test [1] and 100% (active) in test [4]. The inhibition in test [2] was 12%; in test [3], 2%. For the same compound, the result in test [5], in test [6], in test [7] and in test [8] was inactive.
On to `O=C(Nc1ccc(F)cc1)c1cnc(N2CCN(c3ccncc3)CC2)c(Cl)c1`, for which the growth inhibition in test [1] was 81% (active); in test [4], 100% (active). Moreover, the inhibition in test [2] is 41%; in test [3], -3%. In addition, the result in test [5], in test [6], in test [7] and in test [8] was inactive.
In the case of `Cc1ccc(N2C(=O)C3C(C2=O)[C@]2(c4ccccc4)C(=O)[C@@]3(c3ccccc3)C(c3ccccc3)=C2c2ccccc2)cc1` (stereo not given in full), the values for the growth inhibition in test [1] and in test [4] were 96% (active) and 92% (active), respectively. Moreover, the inhibition in test [2] is 17%; in test [3] it was -2%. Moreover, the result in test [5], in test [6], in test [7] and in test [8] was inactive.
In the case of `Cc1cccc2[nH]c(-c3ccc(-c4ccc(CN5CCN(CC6CCCN(C)C6)CC5)cc4)cc3)nc12` (stereo not given), the growth inhibition in test [1] was 99% (active); in test [4], 101% (active). Further, the results for the inhibition in test [2] and in test [3] were 91% (active) and -7%, respectively. The result in test [5], in test [6], in test [7] and in test [8] was inactive.
For the compound `CC(Oc1cccc(Cl)c1)C(=O)N1CCc2ccccc21` (stereo not given), the growth inhibition is 77% (active) in test [1] and 94% (active) in test [4]. Moreover, the inhibition was 4% in test [2] and -1% in test [3]. In addition, the outcome in test [5], in test [6], in test [7] and in test [8] was inactive.
In the case of `COc1ccc2nc3cc(Cl)ccc3c(Nc3ccc(C(=O)O)cc3)c2c1`, the growth inhibition in test [1] was 95% (active); in test [4] it was 94% (active). In addition, the inhibition is -7% in test [2] and 6% in test [3]. Moreover, the outcome in test [5], in test [6], in test [7] and in test [8] was inactive.
For the compound `Fc1ccc2nc(-c3ccc(-c4ccc(CNCCN5CCNCC5)cc4)cc3)[nH]c2c1`, the growth inhibition was 70% (active) in test [1] and 96% (active) in test [4]. The inhibition in test [2] is 94% (active); in test [3], -3%. Besides, the result in test [5], in test [6], in test [7] and in test [8] was inactive.
Turning to `O=C(NC1CCCCCC1)C1CCCN(C(=O)c2ccc(O)c(-c3ccc(Cl)c(Cl)c3)c2)C1` (stereo not given), the growth inhibition was 21% in test [1] and 98% (active) in test [4]. In addition, the results for the inhibition in test [2] and in test [3] were 5% and -2%, respectively. For the same compound, the outcome in test [5], in test [6], in test [7] and in test [8] was inactive.
For the compound `COc1cc2nc(Nc3ccc(N4CCOCC4)cc3)nc(N)c2cc1OC`, the growth inhibition in test [1] is 10%; in test [4], 95% (active). For the same compound, the inhibition in test [2] was 8%; in test [3] it was -3%. Also, the outcome in test [5], in test [6], in test [7] and in test [8] was inactive.
